PMC7819943, “Rice protein-binding microarrays: a tool to detect cis-acting elements near promoter regions in rice”
The full ranking holds about 35,000 sequences; the median of “fluorescence intensity (a.u.)” is about 10,000, and the highest 2% start at about 52,000. For the sample, the highest values were picked, then their nearest neighbours and some sequences at random.

Biological target: T1, OsWOX13 (Oryza sativa, UniProt Q5QMM3 1-267)
T1 sequence: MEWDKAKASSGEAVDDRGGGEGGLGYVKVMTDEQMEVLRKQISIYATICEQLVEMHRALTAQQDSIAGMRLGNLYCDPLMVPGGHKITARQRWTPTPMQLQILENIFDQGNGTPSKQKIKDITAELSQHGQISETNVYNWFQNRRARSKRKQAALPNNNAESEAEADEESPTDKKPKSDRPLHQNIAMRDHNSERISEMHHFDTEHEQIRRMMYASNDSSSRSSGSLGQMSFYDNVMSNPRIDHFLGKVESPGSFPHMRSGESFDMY
Experiment: protein-binding microarray (RPBM); PBS, 2% BSA, 51.3 ng/ul salmon testes DNA, 50 uM zinc acetate, 200 nM TF, 25 C, 1 h; high values mean tight binding
Details: protein: recombinant; tags: N-terminal polyhistidine and DsRed monomer fusion (pET32a); label: CyDye5-dUTP incorporated in the synthesized complementary strand; 3' TTTTT single-stranded linker to array surface; dsDNA, one strand shown
Method in brief: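 Binding signal is reported as fluorescence intensity per feature (arbitrary units) from an Axon 4000B scanner. Incubation used 200 nM of each Ni–NTA-purified, N-terminally polyhistidine- and DsRed-fused transcription factor from E. coli BL21-CodonPlus on a double-stranded custom Agilent array for 1 h at 25 °C, with 50 µM zinc acetate in the buffer, followed by washing.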

Compared with “TTTAATTTGTTCATTAAAGACCTAAGAGCTAATAAACGGACGGAGTCACCTAGTGCAG”, “TTTAATTACTAATCAATTTCATACATTCATATAGTTTATTCGGAGTCACCTAGTGCAG” is higher in binding signal: 23100 fluorescence intensity (a.u.) for the first, 55600 fluorescence intensity (a.u.) for the second.

Compared with “TTGACCAATCAATTACTCACTGGTACGGAAAACACTATAGCGGAGTCACCTAGTGCAG”, “ACTCAGTATACACTAATTAGCAATTATTACCGAAATTGTACGGAGTCACCTAGTGCAG” is higher in binding signal: 23300 fluorescence intensity (a.u.) for the first, 23400 fluorescence intensity (a.u.) for the second.

Compared with “TGGATTAAACTAATTTACTGATAAGGTGCGTACAAAATTGCGGAGTCACCTAGTGCAG”, “CTATGTCTGTGTTTGATGATTGCAAGCTGATGTGGGATGGCGGAGTCACCTAGTGCAG” is lower in binding signal: 9850 fluorescence intensity (a.u.) for the first, 9180 fluorescence intensity (a.u.) for the second.

First: ATCTATCTATCTATCTATCTATCTATCTATCTATCTATCTCGGAGTCACCTAGTGCAG
Second: ATCTGTGTAGTCAATTATATTCTCCCTGGGGCCAAACGAACGGAGTCACCTAGTGCAG
The binding signal of the first is higher: 20600 fluorescence intensity (a.u.) for the first, 4100 fluorescence intensity (a.u.) for the second.

First: TGATCTGATTGAACAGTCAATCACAGATTCACAGTAGGACCGGAGTCACCTAGTGCAG
Second: TTTGTTGATTTGTTTTGGTTGGATTGATCTGTCGCTTATACGGAGTCACCTAGTGCAG
The binding signal of the first is higher: 62500 fluorescence intensity (a.u.) for the first, 25500 fluorescence intensity (a.u.) for the second.

Compared with “CATTTGACTGAACAAGAACAGTAGGATCAATCTTTGTGCACGGAGTCACCTAGTGCAG”, “ATGACACATGCCGTTGATTGGTTGACACAGATCGGATTCGCGGAGTCACCTAGTGCAG” is higher in binding signal: 16900 fluorescence intensity (a.u.) for the first, 46900 fluorescence intensity (a.u.) for the second.

Compared with “AACACATTGGATTGATTGATCTGTCGCGGAACAGATTGACCGGAGTCACCTAGTGCAG”, “CCAGTCAAGGGAACAGATTGACCAATCGTTCACACCAGTGCGGAGTCACCTAGTGCAG” is lower in binding signal: 52300 fluorescence intensity (a.u.) for the first, 18400 fluorescence intensity (a.u.) for the second.

First: TTCCAACCAATCATAACCCAATAAGAGCAAAATGGAAAACCGGAGTCACCTAGTGCAG
Second: AGGTGTTGATTTTGGGTGGCGGGCCCAATCGGATAGGCCACGGAGTCACCTAGTGCAG
The binding signal of the first is higher: 4060 fluorescence intensity (a.u.) for the first, 3770 fluorescence intensity (a.u.) for the second.

First: CTGAGGACACTTAATGATTGATGCTCATAATATATTGTTTCGGAGTCACCTAGTGCAG
Second: AAAAGCAGGTTTACTTACGCCTCATGTTCTCACACTAATTCGGAGTCACCTAGTGCAG
The binding signal of the first is lower: 17300 fluorescence intensity (a.u.) for the first, 24400 fluorescence intensity (a.u.) for the second.

First: TCTGTCTGATTTGTAATCTTTTCCCTTGGCTTTGAGCGTGCGGAGTCACCTAGTGCAG
Second: GCAATAATAATTACTGATAGCCACCACTATCAATAATAATCGGAGTCACCTAGTGCAG
The binding signal of the first is higher: 29400 fluorescence intensity (a.u.) for the first, 12600 fluorescence intensity (a.u.) for the second.

Compared with “TTTGCCACTAATTAATCTACTAATGGCTTATGATAGTCATCGGAGTCACCTAGTGCAG”, “GGTCGATCCATCGATTGATGGATCAATAATGCAAGCAAGCCGGAGTCACCTAGTGCAG” is lower in binding signal: 10700 fluorescence intensity (a.u.) for the first, 5030 fluorescence intensity (a.u.) for the second.

Compared with “AATTAATTAATTAGCAATGCAGCATCGTCGATCATTGACCCGGAGTCACCTAGTGCAG”, “CTTAATTAATTAATAGCAGCAGCAATGCCACTGTGGCCATCGGAGTCACCTAGTGCAG” is lower in binding signal: 62500 fluorescence intensity (a.u.) for the first, 53500 fluorescence intensity (a.u.) for the second.

Compared with “TATATATATATAATTATGCATCCTGGTTAGCAATTAATGTCGGAGTCACCTAGTGCAG”, “TTATTTGTTTTGTTTGTGATTTGCTTTATTATCAAAAGTACGGAGTCACCTAGTGCAG” is higher in binding signal: 3400 fluorescence intensity (a.u.) for the first, 4600 fluorescence intensity (a.u.) for the second.

First: ATCGTATCATTGATTTTCACTTAATATGGTGGACCCATCACGGAGTCACCTAGTGCAG
Second: ACAGACATAAATACGATTGATTAAGTAGTAGCCTAGCTAACGGAGTCACCTAGTGCAG
The binding signal of the first is lower: 12700 fluorescence intensity (a.u.) for the first, 14600 fluorescence intensity (a.u.) for the second.

Going from “GGTTTATTCAATTATGAAATTTTACTCCCCTATGTACTAACGGAGTCACCTAGTGCAG” to “GTTCATGCAATAACGTTAATTTGGGACTAGATTAGTATCCCGGAGTCACCTAGTGCAG”, the binding signal falls from 11100 fluorescence intensity (a.u.) to 7620 fluorescence intensity (a.u.).

Going from “TTTATAATTAGTATCAAAACATCCGATATGATAGTTACTTCGGAGTCACCTAGTGCAG” to “CCAATCCACAACATAACCATCAATCATTCATTGACGCAAGCGGAGTCACCTAGTGCAG”, the binding signal falls from 17100 fluorescence intensity (a.u.) to 4680 fluorescence intensity (a.u.).

Going from “GATTAATTTACTAGACGAATCTTTTAAGCCTAATTACTCCCGGAGTCACCTAGTGCAG” to “CTAAACACGTTGATGGGCCTGAATGGAGGAAGCCCATCGACGGAGTCACCTAGTGCAG”, the binding signal falls from 36100 fluorescence intensity (a.u.) to 3790 fluorescence intensity (a.u.).

Compared with “TTTCATGTAAATTAACACGAGCCTGAATCCTCCGTTGAAGCGGAGTCACCTAGTGCAG”, “CCGTCGCCTGATGGAGCAGAATCGTGAAACACGTTGTAAGCGGAGTCACCTAGTGCAG” is higher in binding signal: 3750 fluorescence intensity (a.u.) for the first, 57800 fluorescence intensity (a.u.) for the second.

Going from “ATAATAATTAGTCATAAAGACAAGTGCTTATGCCCACTTACGGAGTCACCTAGTGCAG” to “ATGTGTCAATTAATTATTTGCCACTCGCTGTCTATGACATCGGAGTCACCTAGTGCAG”, the binding signal rises from 16700 fluorescence intensity (a.u.) to 28300 fluorescence intensity (a.u.).

Compared with “GGTGGATGAGAATGGATTGAATGAAAACAACAACATATTACGGAGTCACCTAGTGCAG”, “CAATTGTCCGGATTGAGATATGACTGAAGCGGATGCTGGACGGAGTCACCTAGTGCAG” is lower in binding signal: 7970 fluorescence intensity (a.u.) for the first, 3220 fluorescence intensity (a.u.) for the second.

First: TGAAGATTGATGAGATGGACGGTACCATTGCCGATGCTGTCGGAGTCACCTAGTGCAG
Second: TTTTGATCACACCATGATTGATGCACAAATCCATATGAACCGGAGTCACCTAGTGCAG
The binding signal of the first is higher: 56700 fluorescence intensity (a.u.) for the first, 36800 fluorescence intensity (a.u.) for the second.

First: TTGCTGATTGAAGCTGATACTGTCGTGAAATGAACCATGTCGGAGTCACCTAGTGCAG
Second: ATTGATGGGTACATTGAGATGGAGCTGTTTGGACAAGTTGCGGAGTCACCTAGTGCAG
The binding signal of the first is higher: 38200 fluorescence intensity (a.u.) for the first, 7520 fluorescence intensity (a.u.) for the second.

For “ATGATTGATTGCTTTTCCTAAATCCTAACCATGATGCTGTCGGAGTCACCTAGTGCAG”, the binding signal was 65000 fluorescence intensity (a.u.).
